The list is not random: actives were taken first. Their share in the collection is about 12%.
USP30 inh: blocks human USP30 ubiquitin-rhodamine cleavage | Q70CQ3 | purified USP30, Ub-rhodamine cleavage fluorescence | inhibition, % at 25 µM | 47,000 compounds, 5.3% hits
USP8 block: human USP8 deubiquitinase inhibition. inhibition, % at 20 µM. AID 1645853. purified USP8, Ub-rhodamine cleavage fluorescence, 30 min. 47,000 compounds, 4.2% hits. P40818
USP17 block: inhibitors of human USP17 deubiquitinase. inhibition, % at 50 µM. purified USP17, Ub-rhodamine cleavage fluorescence, 3 h. 47,000 compounds, 6.5% hits. A8MUK1
Numbers without * were called inactive; . = no result shown. No stated cut-off is given here; in the data, active means inhibition above about 30%; inactive means the rest.

SMILES	USP30 inh	USP8 block	USP17 block
O=C(CSc1nnc(Cn2cnc3ccccc32)o1)Nc1ccc([N+](=O)[O-])cc1	24.9	-69.8	63.0*
Clc1ccsc1-c1ccn[nH]1	4.9	8.4	-0.1
C[C@@H](NC(=O)C1CCCCC1)c1nc2cc(-c3ccccc3F)ncn2n1	24.5	1.2	29.7
Cc1ncc(-c2ccccn2)c(C2CCC(CNC(=O)CCN3CCOCC3)CC2)n1 (configuration not stated)	11.4	9.5	8.9
CCNC(=O)c1nc(-c2ccc(N3CCCCCC3)cc2)no1	-1.4	7.2	19.3
C[C@H](NC(=O)Cc1ccccc1F)c1nc2cc(-c3ccccc3F)ncn2n1	63.9*	39.1*	42.5*
CC1CCN(S(=O)(=O)c2cc(-c3nnc(C4CCCC4)o3)co2)CC1	-52.0	-14.1	-10.1
O=C(Cc1ccccc1F)N1CCC2(CC1)CC1(CO2)Nc2ccccc2-n2cccc21 (configuration not stated)	-17.1	93.5*	52.5*
NS(=O)(=O)c1ccc(NS(=O)(=O)c2ccc(NC(=O)Nc3ccc(Cl)cc3)cc2)cc1	48.9*	22.7	40.8*
CC1NC(=O)[C@H]2C[C@H](C(=O)Nc3cc(Cl)cc(Cl)c3)[C@@H]1N2C (some centres not stated)	-14.9	-1.5	-8.9
CCNc1cc(N2CCCC(CCC(=O)Nc3cccc(C)c3C)C2)ncn1 (configuration not stated)	-2.5	-182.2	-17.9
O=C(N1CCC2(CC1)Nc1ccccc1S(=O)(=O)N2)C1(c2ccccc2)CCCC1	-10.8	15.8	-0.4
Clc1cccc(-c2cn[nH]c2C2CCCN2)c1 (configuration not stated)	33.5*	2.7	3.7
O=C(O)C(Cc1ccccc1)NS(=O)(=O)c1ccc2c(c1)OCCO2 (configuration not stated)	0.5	-15.7	-7.7
CC1=C(c2ccc(C)c(C)c2)S(=O)(=O)NC1=NCC(=O)Nc1ccc(F)cc1F	3.1	9.3	48.4*
Cc1nc(NCCCN2CCOCC2)cc(-c2cncc(-c3cc4ccccc4s3)c2)n1	-8.1	-46.2	-6.9
Cc1cccc(N2C(=O)/C(=C\c3ccc4c(c3)OCCO4)c3ccccc3C2=O)c1	5.7	88.4*	54.9*
Clc1ccccc1-c1cnc2sc(NCCc3ccccn3)nn12	33.2*	-1.8	12.6
COc1ccc(-c2nccn3cc(C(=O)NCc4nc5ccccc5n4C)nc23)cc1	-253.9	35.7*	-8.3
NC(=O)c1cccc(NS(=O)(=O)c2ccccc2)c1	-1.4	2.4	-8.8
CCCc1ccc(S(=O)(=O)NCc2ccccc2F)cc1	14.7	6.0	20.8
CCOc1cc2c(cc1OCC)C1CC(=O)N(c3ccc(C)cc3)C(=O)N1CC2 (configuration not stated)	24.4	-4.6	18.6
CC(=O)c1ccc(S(=O)(=O)Nc2ccc(C(=O)O)cc2)cc1	-95.0	8.5	-29.3
CCc1nnc(-c2c(C)c(S(=O)(=O)N3CCCCC3)c(C)n2C)o1	-6.2	6.0	-0.9
Cc1cccc(CNC(=O)Cn2c(=O)c(C)nc3cc(C)c(C)cc32)c1	-71.9	32.5*	-1.5
SMILES	USP30 inh	USP8 block	USP17 block
COc1ccc(-c2noc(N3CCCC(C(=O)Nc4cccc(OC)c4)C3)n2)cc1 (configuration not stated)	-0.8	8.6	22.4
O=C(Nc1cccnc1)c1cncc(NS(=O)(=O)c2ccc(F)cc2)c1	-40.9	-5.2	-12.8
CC(C)=CCCC(C)(O)CCCC(C)(O)CCCC(C)(O)CCCC(C)(O)CCCC(C)(O)CCC/C(C)=C/CC/C(C)=C/CC/C(C)=C/CO (configuration not stated)	2.2	0.9	4.8
CCCn1nnc2cc(S(=O)(=O)N3CCCCC3C(=O)O)ccc21 (configuration not stated)	10.8	5.1	3.4
CN(C(=O)C1(c2ccc(Cl)cc2)CC1)c1nc2c(s1)CCc1occc1-2	-16.5	-108.6	-3.7
CCn1c(=O)c(-c2ccc(C(=O)NCc3cc(OC)ccc3OC)cc2)nc2ccccc21	29.3	-7.9	0.0
O=C(Nc1cccc(Cl)c1)c1cc(-c2cccnc2)n[nH]1	47.1*	82.8*	83.4*
O=C(Nc1ccc(Br)c(C(=O)c2ccccc2)c1)c1ccc(S(=O)(=O)N2CCc3ccccc3C2)cc1	9.3	-10.6	8.5
Cc1ccc(Cn2c(C(=O)O)c(CNCc3ccco3)c3ccccc32)cc1	-18.8	8.2	35.1*
C=C1CCC[C@]2(C)C[C@H]3OC(=O)C(CN(C)CC(O)c4ccc(O)cc4)[C@H]3CC12 (some centres not stated)	10.6	-2.3	-7.0
